Assay results taken from PubChem BioAssay AID372 (MTDP, 2006).
Among all 100,000 compounds or so, about 770 (0.77%) were called active. Rule as the data show it: active = inhibition above about 50%; inactive = the rest. The entries come from a sample that favours actives as a whole.

What follows are compounds tested against Gag-Pol polyprotein (Human immunodeficiency virus type 1 group M subtype B (isolate HXB2)) (UniProt P04585) (assay: RNase H inhibition, HIV 1 Gag Pol polyprotein, FRET biochemical assay, screening (AID 372)). Settings: HIV-1 RT RNase H, FRET RNA/DNA substrate fluorescence; at 10 µM; stronger effect = higher value.

Structure (SMILES)	inhibition
CCOc1cc(/C=C2/SC(=S)NC2=O)cc([N+](=O)[O-])c1OCCCOc1ccc(Cl)cc1	27% (inactive)
C=CCc1ccc(OCCCOc2c(Cl)cccc2Cl)c(OC)c1	42% (inactive)
O=C(COc1ccc2ccccc2c1)N/N=C\c1cc(O)c(O)c(Br)c1	73% (active)
O=C(Nc1nnc(CSCc2ccccc2)s1)Nc1ccc(Cl)cc1Cl	39% (inactive)
Cc1cc([N+](=O)[O-])ccc1-c1ccc(C(=O)Nc2ccc(I)cc2Cl)o1	24% (inactive)
CC1=C(C#N)C(=O)NC(=O)/C1=C\c1ccc(-c2ccc(Cl)c(Cl)c2)o1	50% (active)
COc1ccc(C(=O)Nc2ccc(Cc3ccc(NC(=O)c4ccc(OC)cc4)cc3)cc2)cc1	52% (active)
CCOC(=O)C1=C(CC)OC(N)=C(C#N)C1c1cccs1 (stereo not drawn)	30% (inactive)
O=C(COc1ccc(Cl)cc1Br)Nc1ccc2c(c1)OCCO2	36% (inactive)
Oc1cccc(-c2nc(-c3ccccc3)c(-c3ccc(Br)cc3)[nH]2)c1	22% (inactive)
COc1ccc(-c2ccc(/C=N/n3cnnc3)o2)c([N+](=O)[O-])c1	14% (inactive)
CCOC(=O)C(CCCCCOc1ccccc1C(C)(C)C)C(=O)OCC	20% (inactive)
COc1ccc(/C=C2\C(=O)NC(=O)N(c3ccccc3)C2=O)cc1I	39% (inactive)
O=c1c(-c2ccccc2Cl)coc2c(O)c(O)ccc12	55% (active)
COc1ccc(-c2ccccc2)cc1NCC1CC=CCC1 (stereo not drawn)	21% (inactive)
O=Cc1cc(Cl)c(OCc2ccc(F)cc2)c(Cl)c1	41% (inactive)
Cc1cc([N+](=O)[O-])ccc1-n1c(C)cc(/C=C2/C(=O)NC(=O)N(Cc3ccco3)C2=O)c1C	50% (active)
Fc1ccc(-c2nnc(-c3ccc(Br)o3)o2)cc1	6% (inactive)
Cc1cc(C)c2nc3s/c(=C\c4cccc([N+](=O)[O-])c4)c(=O)n3c2c1	10% (inactive)
O=C1C(Cl)=CC(=NS(=O)(=O)c2ccc(Cl)cc2)c2ccccc21	8% (inactive)
O=C(Nc1ccc2oc(-c3ccc(F)cc3)nc2c1)c1cc(Br)ccc1Cl	2% (inactive)
Oc1ccccc1/C=N/n1c(-c2ccccc2)n[nH]c1=S	11% (inactive)
O=C(NCc1ccco1)c1ccc(-c2cc(Cl)ccc2Cl)o1	31% (inactive)
O=[N+]([O-])c1ccc(Cl)cc1NC(c1ccccc1)c1ccccc1	12% (inactive)
COc1ccc(Cl)cc1S(=O)(=O)Oc1ccc(Cl)cc1	39% (inactive)

Structure (SMILES)	inhibition
CCN(CC)CCOc1c(C)cc(Cl)cc1Cl	0% (inactive)
O=C(O)c1cccc(N2C(=O)c3ccc(Br)cc3C2=O)c1	1% (inactive)
Cc1ccc(NC(=O)Cc2ccc(Br)cc2)cc1	14% (inactive)
O=C1NC(=S)N(c2cccc(Cl)c2Cl)C(=O)/C1=C/c1ccco1	58% (active)
N#CC1=C(N)OC2=C(C(=O)CC(c3ccccc3)C2)C1c1coc2ccccc2c1=O (stereo not drawn)	4% (inactive)
CCCCNCCOc1ccccc1OCC	12% (inactive)
COc1cccc(C(=O)N2c3ccc(C)cc3-c3c(ssc3=S)C2(C)C)c1	13% (inactive)
COc1ccc(OC)c(C2NC(=S)NC(C)=C2C(=O)Nc2ccc(C)c(Cl)c2)c1 (stereo not drawn)	15% (inactive)
CCOc1cc(C(=O)Nc2ccc(NC(=O)c3cc4ccccc4o3)c(OC)c2)cc(OCC)c1OCC	11% (inactive)
COc1ccc(OC)c(N(CC(=O)N/N=C/c2cc(Br)ccc2OC)S(=O)(=O)c2ccccc2)c1	2% (inactive)
CC(C)COc1ccc(C(=O)Nc2ccc3oc(-c4ccncc4)nc3c2)cc1	1% (inactive)
COc1cc(/C=C2\SC(=S)N(NC(=O)c3ccc(O)c(OC)c3)C2=O)ccc1O	34% (inactive)
CC(C)(C)c1ccc(C(C)(C)C)c(Oc2ccccc2)c1O	8% (inactive)
COc1ccc(-n2c(O)c(C=Nc3ccc(Cl)cc3)c3ccccc3c2=O)cc1	11% (inactive)
COc1cc(/C=C2\C(=O)N(c3ccc(S(N)(=O)=O)cc3)N=C2C)cc(Br)c1OCc1ccccc1	16% (inactive)
Cc1ccc(/C=C2\SC(=S)N(CCC(=O)Nc3nccs3)C2=O)cc1	51% (active)
Cc1ccc2nc(-c3ccc(C)c(NC(=S)NC(=O)c4cccc(Br)c4)c3)oc2c1	22% (inactive)
CC(=O)COc1ccc2c(c1)oc(=O)c1ccccc12	7% (inactive)
CCc1ccc(/C=C2\SC(=O)NC2=O)cc1	4% (inactive)
O=c1[nH]c(=S)n(-c2ccc(Br)cc2)c(O)c1/C=C1\C=Nc2ccccc21	20% (inactive)
Cc1cc(OCC(=O)O)c2c(C)c(Cc3ccccc3)c(=O)oc2c1	4% (inactive)
CCOC(=O)C1=C(C)N=c2s/c(=C\c3ccc(-c4cc(C)c(C)c([N+](=O)[O-])c4)o3)c(=O)n2C1c1ccc(OC)c(OC)c1 (stereo not drawn)	51% (active)
O=C(N/N=C/c1ccncc1)c1cccc(I)c1	0% (inactive)
Cc1ccc(N2C(=O)CC(Cc3ccc(Cl)cc3)C2=O)cc1C (stereo not drawn)	5% (inactive)
O=C(N/N=C/c1ccc(O)c(Br)c1)c1cccc(Br)c1	0% (inactive)

Structure (SMILES)	inhibition
O=C(Nc1nc(-c2ccc(Cl)cc2)cs1)c1ccc([N+](=O)[O-])cc1	51% (active)
Fc1cccc(-c2nnc(SC(c3ccccc3)c3ccccc3)n2-c2ccccc2)c1	13% (inactive)
COC(=O)c1ccc(/C=C2\N=C(c3ccc(F)cc3)OC2=O)cc1	0% (inactive)
Cc1ccc2cccc(OS(=O)(=O)c3cc(Cl)ccc3C)c2n1	47% (inactive)
O=C(O)c1ccc(Nc2ccnc3cc(Cl)ccc23)cc1	3% (inactive)
O=C(O)c1cccc(C(=O)O)c1N(c1ccccc1)c1ccccc1	40% (inactive)
O=c1c(-c2ccccc2Cl)coc2cc(O)ccc12	19% (inactive)
O=C1c2ccccc2C(=O)N1CCc1nc2ccccc2c(=O)n1-c1ccccn1	61% (active)
O=C(Nc1ccc(F)cc1F)c1cccc(I)c1	4% (inactive)
CC1=C(C(=O)Nc2ccc(Br)cc2)C(c2ccc(Br)cc2)NC(=S)N1 (stereo not drawn)	11% (inactive)
CCOC(=O)c1c2c(n(C)c1C)C=C(Br)C(=O)C2=O	4% (inactive)
COc1cc(/C=C2\SC(=S)NC2=O)cc(Br)c1OC(C)=O	4% (inactive)
Nc1ccc(S(=O)(=O)O)c2cccc(S(=O)(=O)O)c12	6% (inactive)
CCOC(=O)c1c(NC(=O)Cc2cccs2)sc(C(=O)Nc2cc(C(F)(F)F)ccc2Cl)c1C	16% (inactive)
COc1ccc(/C=C2/SC(=O)N(CC(=O)Nc3ccc(C)c(C)c3)C2=O)cc1OC	22% (inactive)
CC1=NN(c2ccc(C)cc2)C(=O)/C1=C/c1ccc(-c2ccc(Cl)c(C(=O)O)c2)o1	24% (inactive)
Cc1oc2c(C)c(O)ccc2c(=O)c1-c1ccccc1Cl	12% (inactive)
CCOc1ccc(NC(=O)c2c(NC(=O)c3ccco3)sc3c2CCCC3)cc1	4% (inactive)
COc1ccccc1NC(=O)C(=O)NCc1ccccc1	27% (inactive)
CCOC(=O)C1=C(C)N=c2s/c(=C\c3ccc(-c4cc(Cl)ccc4Cl)o3)c(=O)n2C1c1ccc(OC)cc1 (stereo not drawn)	50% (active)
O=C(N/N=C/c1ccc(O)c(O)c1)c1ccc(Br)cc1	41% (inactive)
O=C(COc1ccc(Br)cc1Cl)NCc1cccnc1	0% (inactive)
O=C(NNC(=O)c1sc2cc(F)ccc2c1Cl)Nc1ccc(Cl)cc1	57% (active)
COc1cc(C(=O)NC(=S)Nc2cccc(-c3nc4ncccc4o3)c2C)cc(OC)c1OC	17% (inactive)
Cc1ccc(-n2c(C)cc(/C=C(/C#N)C(=O)Nc3ccc(Cl)cc3)c2C)cc1C	8% (inactive)

Structure (SMILES)	inhibition
Cc1no[n+]([O-])c1COc1ccc(/C=C2\NC(=S)NC2=O)cc1	4% (inactive)
O=C(COc1ccc(Cl)cc1Cl)Nc1ccccc1F	27% (inactive)
Cc1ccc2nc(-c3cc(NC(=S)NC(=O)c4cccc(F)c4)ccc3Cl)oc2c1	51% (active)
O=[N+]([O-])c1ccc(C=Nn2c(-c3ccc(Cl)cc3Cl)n[nH]c2=S)cc1	51% (active)
CCCC(=O)N1c2c(C)cccc2C(Nc2ccccc2C)CC1C (stereo not drawn)	12% (inactive)
COc1ccc(C(=O)Nc2cccc(-c3nc4cc(C)c(C)cc4o3)c2)cc1[N+](=O)[O-]	52% (active)
CCOC(=O)COc1c(Cl)cc(/C=C2\C(=O)NC(=O)N(c3ccc(F)cc3)C2=O)cc1Cl	2% (inactive)
Cc1ccccc1NC(=O)c1c(NC(=O)c2ccco2)sc2c1CCC2	24% (inactive)
Cc1ccc2c(c1)c(N=NC(=O)COc1ccccc1C)c(O)n2C	20% (inactive)
CC1=C(C(=O)OCc2ccccc2)C(c2ccc(C)s2)NC(=O)N1 (stereo not drawn)	55% (active)
Cc1ccc(-c2n[nH]c(=S)n2N=Cc2ccc(Cl)c(Cl)c2)cc1	18% (inactive)
COc1cc(CN2CCN(C3CCCC(C)C3)CC2)cc(OC)c1OC (stereo not drawn)	7% (inactive)
Cc1ccc(N=C2NC(=O)/C(=C/c3ccc(-c4ccc(Cl)c([N+](=O)[O-])c4)o3)S2)cc1Cl	31% (inactive)
CCn1c(=O)sc2cccc(Cl)c21	50% (active)
CC(O)c1cccc(NC(=O)c2nn3c(c2Cl)NC(c2cccs2)CC3C(F)(F)F)c1 (stereo not drawn)	6% (inactive)
O=C(CCN1C(=O)/C(=C/c2ccc(Cl)cc2)SC1=S)Nc1nccs1	10% (inactive)
Oc1ccc(/C=N/Nc2nncc(-c3ccccc3)n2)c(O)c1	23% (inactive)
O=C1N/C(=N\N=C\c2ccccc2O)SC1Cc1ccc(Br)cc1 (stereo not drawn)	16% (inactive)
COc1ccc(C2CC(c3ccc(Cl)cc3)=NN2c2nc(-c3ccc(C)cc3)cs2)cc1OC (stereo not drawn)	3% (inactive)
O=C(/C=C/c1ccco1)Nc1ccc2nn(-c3ccc(Cl)cc3)nc2c1	50% (active)
CCN1C(=O)/C(=C\c2ccc(O)c(OC)c2)SC1=S	36% (inactive)
O=C(O)CCC(=O)N1N=C(c2c(-c3ccccc3)c3cc(Cl)ccc3[nH]c2=O)CC1c1ccc([N+](=O)[O-])cc1 (stereo not drawn)	18% (inactive)
COc1ccc(C(=O)NC(=S)Nc2ccc3nn(-c4ccccc4)nc3c2)cc1[N+](=O)[O-]	56% (active)
